Screen size: about 340,000 compounds; about 1,700 (0.5%) were called active. What follows is part of a selection rich in actives, with near analogues and random picks from the rest. A number with no mark means an inactive call. Rule as the data show it: active = inhibition above about 40%; inactive = the rest.
Target: Cysteine protease ATG4B (Homo sapiens) (UniProt Q9Y4P1)
Test: ATG4B protease inhibitors, primary screen, biochemical, fluorescence, uHTS (AID 504462)
Conditions: ATG4B cleavage of LC3-PLA2, NBD-HPC fluorescence, 1 h; at 8.33 µM; active compounds read high

Cysteine protease ATG4B (Homo sapiens), sequence (Q9Y4P1 whole entry, looked up): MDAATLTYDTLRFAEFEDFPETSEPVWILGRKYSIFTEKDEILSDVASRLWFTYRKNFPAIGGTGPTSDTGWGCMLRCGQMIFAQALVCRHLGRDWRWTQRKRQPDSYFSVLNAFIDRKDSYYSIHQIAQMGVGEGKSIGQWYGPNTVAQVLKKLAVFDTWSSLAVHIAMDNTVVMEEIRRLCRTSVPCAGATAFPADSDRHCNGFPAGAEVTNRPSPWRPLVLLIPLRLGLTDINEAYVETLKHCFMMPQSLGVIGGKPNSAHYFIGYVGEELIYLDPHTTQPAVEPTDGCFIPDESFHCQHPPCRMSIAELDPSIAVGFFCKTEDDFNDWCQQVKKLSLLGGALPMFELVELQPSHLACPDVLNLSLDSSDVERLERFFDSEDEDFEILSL

In the case of Cc1cc(OCc2cc(C(=O)O)oc2C)c2c3c(c(=O)oc2c1)CCCC3, the inhibition was 48.7% (active).

Going from CCN1CCN(C(=O)Cc2coc3cc(C)cc(C)c23)CC1 to COC(=O)COc1cc(C)cc2oc(=O)c3c(c12)CCCC3, the inhibition falls from -5.73% to -8.24%.

First: CCOC(=O)C1(CCc2ccccc2)CCN(Cc2ccco2)CC1
Second: CC(Cc1ccccc1)NCCC(c1ccccc1)c1ccccc1 (stereo not given)
The inhibition of the first is lower: -6.2% for the first, -1.23% for the second.

Source: PubChem BioAssay AID504462 (Sanford-Burnham Center for Chemical Genomics, 2011)
